# According to PubChem BioAssay (EPA / NIEHS):
# Records with an inconclusive call do not appear. Activity calls are given as the source filed them. Rule for the calls, unless noted: active = hit-call score of the fitted dose curve at least 0.9, where 1 is the maximum; inconclusive = response in the unintended direction; inactive = score below 0.9.
# Columns and labels:
# [1] = CCTE_Mundy_HCI_iCellGluta_NOG_NeuriteCount: CCTE's Neurite Outgrowth Assay in iCellGluta cells for Neurite Count, Mundy Lab (AID 2284342);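 note: chemical exposure about 48 hours starting 2 hours after plating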
# [2] = tested on: SERPINA7 (gene 6906); assay: CCTE_GLTED_hTBG: CCTE's human Thyroxine-binding Globulin (TBG) Inhibition Assay, Great Lakes Toxicology and Ecology Division (GLTED) Lab (AID 2284343);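 note: active chemicals lower fluorescence versus DMSO baseline by displacing probe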
# In short: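 Human TBG incubated 2 h with test chemical; displacement of ANSA probe read by fluorescence, 380 nm excitation/475 nm emission. Loss of signal relative to DMSO.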
# [3] = tested on: SRY-box transcription factor 2 (SOX2) Protein Expression, Deisenroth Lab, SOX2 (gene 6657); assay: CCTE_Deisenroth_DEVTOX-GLR_legacy_Sox2: (Legacy) CCTE's DevTox GLR-Endo Assay Evaluation of SRY-box transcription factor 2 (SOX2) Protein Expression, Deisenroth Lab (AID 2284346; active = hit-call score of the fitted dose curve at least 0.9, where 1 is the maximum; inactive = score below 0.9)
# Method: CCTE_Deisenroth_DEVTOX-GLR_legacy assay is a cell-based, multiplex-readout assay that uses RUES2-GLR, a human pluripotent cell line, with measurements taken at 48 hours after chemical dosing in a 384-well microplateCCTE_Deisenroth_DEVTOX-GLR_legacy_Sox2 is one of 4 assay components calculated from the CCTE_Deisenroth_DEVTOX-GLR_legacy assay that measures an increase in the percentage of cells in an ectodermal or pluripotent state. It is designed to make measurements of inducible reporter a form of fluorescent protein induction as detected with optical fluorescence microscopy. Percentage Sox2+ cells are determined by calculating the number of Sox2+ cells divided by cell count. A cell is Sox2+ if the cell Sox2 mean intensity is 5x BMAD above the directed endoderm control median cell Sox2 mean. The assay endpoint was analyzed with bidirectional fitting with the 0.2% DMSO control median percent Sox2 in the CCTE_Deisenroth_DEVTOX-GLR_Endo assay subtracted.Data from the assay component CCTE_Deisenroth_DEVTOX-GLR_legacy_Sox2 was analyzed into 1 assay endpoint. This assay endpoint, CCTE_Deisenroth_DEVTOX-GLR_legacy_Sox2, was analyzed in the positive analysis fitting direction relative to DMSO as the negative control and baseline activity. Using a type of inducible reporter, gain-of-signal activity can be used to understand changes in gene expression. Furthermore, this assay endpoint can be referred to as a secondary readout, because this assay has produced multiple assay endpoints where this one serves as a measure of pluripotency or ectoderm differentiation. To generalize the intended target to other relatable targets, this assay endpoint is annotated to the transcription factor intended target family, where the subfamily is SRY-related HMG-box.
# (§1) All assay protocols are aligned to the DevTox GLR-Endo assay workflow. Cells are seeded into 384-well microplates for 24 hours prior to initiating differentiation in defined media for a total duration of 48 hours. A total of two chemical exposures are administered in 24-hour intervals during the 48-hour differentiation period. At the assay termination point, cells are fixed and stained with a fluorescent dye demarcating the nucleus. High-content imaging is used to acquire brightfield and fluorescent channel images across 5 fields per well. Cell identification and mean biomarker fluorescence intensities are calculated with image analysis software to determine the total cell counts for viability assessment and the biomarker expression frequency for each lineage-dependent assay. A typical experimental design tests a 10-point concentration series (1 nM - 200 uM) for 28 compounds in single technical replicate. Assay plate controls include non-differentiated pluripotent cells (baseline control), lineage-specific differentiated cells (differentiation control), and DMSO solvent exposed differentiated cells (solvent control). Experiments typically comprise a minimum of four experimental replicates (n=4).
# [4] = tested on: SRY-box transcription factor 2 (SOX2) Protein Expression, Deisenroth Lab, SOX2 (gene 6657); assay: CCTE_Deisenroth_DEVTOX-GLR_Endo_SOX2: CCTE's DevTox GLR-Endo Assay Evaluation of SRY-box transcription factor 2 (SOX2) Protein Expression, Deisenroth Lab (AID 2284412)
# In short: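 RUES2-GLR human pluripotent cells were seeded 24 h, then differentiated 48 h with two chemical exposures 24 h apart. Cells were fixed, nuclei stained and imaged by high-content microscopy. Endpoint is %SOX2+ cells over cell count, minus 0.2% DMSO control; 10-point series 1 nM–200 uM.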
# [5] = tested on: SRY-box transcription factor 17 (SOX17) Protein Expression, Deisenroth Lab, SOX17 (gene 64321); assay: CCTE_Deisenroth_DEVTOX-GLR_Endo_SOX17: CCTE's DevTox GLR-Endo Assay Evaluation of SRY-box transcription factor 17 (SOX17) Protein Expression, Deisenroth Lab (AID 2284413; active = hit-call score of the fitted dose curve at least 0.9, where 1 is the maximum; inactive = score below 0.9)
# In short: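 Seed RUES2-GLR cells 24 h; start endoderm differentiation; dose at 0 and 24 h (1 nM - 200 uM, 10 points); fix at 48 h, stain nuclei, image 5 fields/well; compute SOX17+/total cells vs 0.2% DMSO.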
# [6] = tested on: Brachyury (BRA) Protein Expression, TBXT (gene 6862); assay: CCTE_Deisenroth_DEVTOX-GLR_Endo_BRA: CCTE's DevTox GLR-Endo Assay Evaluation of Brachyury (BRA) Protein Expression, Deisenroth Lab (AID 2284417; active = hit-call score of the fitted dose curve at least 0.9, where 1 is the maximum; inactive = score below 0.9)
# In short: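 Endpoint is the fraction of BRA reporter-positive cells over total nuclei, corrected by subtracting the 0.2% DMSO value. Chemicals (1 nM - 200 uM, 10 points) were dosed twice during 48 h differentiation of RUES2-GLR cells, read by imaging.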
# [7] = CCTE_Deisenroth_DEVTOX-GLR_Endo_CellCount: Viability Assessment in CCTE's DevTox GLR-Endo Assay, Deisenroth Lab (AID 2284420; active = hit-call score of the fitted dose curve at least 0.9, where 1 is the maximum; inactive = score below 0.9)
# In short: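 Measured 48 h after dosing: fluorescent nuclei counted by imaging in human RUES2-GLR cells under defined differentiation media, tested at 1 nM - 200 uM. Values are percent cell-count change relative to 0.2% DMSO.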
# [8] = tested on: SRY-box transcription factor 17 (SOX17) Protein Expression, Deisenroth Lab, SOX17 (gene 64321); assay: CCTE_Deisenroth_DEVTOX-GLR_Pluri_SOX17: CCTE's DevTox GLR-Pluri Assay Evaluation of SRY-box transcription factor 17 (SOX17) Protein Expression, Deisenroth Lab (AID 2284427)
# In short: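 Using an inducible fluorescent SOX17 reporter in human pluripotent RUES2-GLR cells, compounds (1 nM - 200 uM) were given twice over 48 h differentiation. Percent SOX17+ cells minus DMSO control came from high-content image analysis.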
# [9] = tested on: SRY-box transcription factor 2 (SOX2) Protein Expression, Deisenroth Lab, SOX2 (gene 6657); assay: CCTE_Deisenroth_DEVTOX-GLR_Pluri_SOX2: CCTE's DevTox GLR-Pluri Assay Evaluation of SRY-box transcription factor 2 (SOX2) Protein Expression, Deisenroth Lab (AID 2284428; active = hit-call score of the fitted dose curve at least 0.9, where 1 is the maximum; inactive = score below 0.9)
# In short: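 Percent SOX2+ RUES2-GLR cells, determined by fluorescence microscopy after 48 h and two 24-h-interval chemical exposures spanning 1 nM–200 uM, served as the endpoint. Values are expressed relative to 0.2% DMSO; total cell counts assessed viability.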
# [10] = tested on: Brachyury (BRA) Protein Expression, Deisenroth Lab, TBXT (gene 6862); assay: CCTE_Deisenroth_DEVTOX-GLR_Pluri_BRA: CCTE's DevTox GLR-Pluri Assay Evaluation of Brachyury (BRA) Protein Expression, Deisenroth Lab (AID 2284429)
# Method: CCTE_Deisenroth_DEVTOX-GLR_Pluri assay is a cell-based, multiplex-readout assay that uses RUES2-GLR, a human pluripotent cell line, with measurements taken at 48 hours after chemical dosing in a 384-well microplateCCTE_Deisenroth_DEVTOX-GLR_Pluri_BRA is 1 of 4 assay components calculated from the CCTE_Deisenroth_DEVTOX-GLR_Pluri assay and it measures an the percentage of cells in an mesoderm state. Using a type of inducible fluorescent protein reporter, gain-of-signal activity can be used to understand changes in gene expression with fluorescent microscopy. The percentage of BRA+ cells are determined by calculating the number of BRA+ cells divided by the cell count. To generalize the intended target to other relatable targets, this assay component is annotated to the transcription factor intended target family, where the subfamily is T-box protein.Data from the assay component CCTE_Deisenroth_DEVTOX-GLR_Pluri_BRA was analyzed as 1 assay endpoint. The endpoint is the percent BRA+ cell population minus the 0.2% DMSO control in the CCTE_Deisenroth_DEVTOX-GLR_Pluri assay. Furthermore, this assay endpoint can be referred to as a secondary readout, because this assay has produced multiple assay endpoints where this one serves as a measure of mesoderm differentiation.
# as §1
smiles,measurement,setting,value
CC(=O)Oc1ccccc1C(=O)O,outcome,[1],inactive
same,AC50,[2],22.8 µM (active)
same,outcome,[3],inactive
same,outcome,[4],inactive
same,outcome,[5],inactive
same,outcome,[6],inactive
same,outcome,[7],inactive
same,outcome,[8],inactive
same,outcome,[9],inactive
same,outcome,[10],inactive
COc1cccc2c1C(=O)c1c(O)c3c(c(O)c1C2=O)C[C@@](O)(C(=O)CO)C[C@@H]3O[C@H]1C[C@H](N)[C@H](O)[C@H](C)O1,AC50,[3],0.107 µM (active)
same,AC50,[4],2.25 µM (active)
same,AC50,[5],5.85 µM (active)
same,AC50,[6],0.0902 µM (active)
same,AC50,[7],0.00878 µM (active)
same,AC50,[8],0.27 µM (active)
same,AC50,[9],0.0073 µM (active)
same,AC50,[10],0.00927 µM (active)
COc1cc(S(=O)(=O)O)c(C)cc1N=Nc1c(O)ccc2cc(S(=O)(=O)O)ccc12,AC50,[2],35 µM (active)
C=CCOC(=O)c1ccccc1C(=O)OCC=C,AC50,[2],19.5 µM (active)
Cc1ccc(C)c(O)c1C,AC50,[2],33.1 µM (active)
CC1=C(/C=C/C(C)=C/C=C/C(C)=C/CO)C(C)(C)CCC1,AC50,[3],55.7 µM (active)
same,AC50,[5],33.6 µM (active)
same,AC50,[6],66 µM (active)
same,AC50,[7],34.7 µM (active)
same,AC50,[8],39.3 µM (active)
same,AC50,[9],19.8 µM (active)
same,AC50,[10],26.8 µM (active)
OC[C@@H](O)[C@@H](O)[C@H](O)[C@H](O)CO,outcome,[1],inactive
Nc1ccc(S(=O)(=O)c2ccc(N)cc2)cc1,AC50,[2],50 µM (active)
CCOC(=O)C(C)(C)Oc1ccc(Cl)cc1,AC50,[2],24.9 µM (active)
O=c1[nH]cc(F)c(=O)[nH]1,AC50,[3],22 µM (active)
same,AC50,[4],34.3 µM (active)
same,AC50,[5],9.06 µM (active)
same,AC50,[6],20.3 µM (active)
same,AC50,[7],5.89 µM (active)
same,AC50,[8],7.95 µM (active)
same,AC50,[9],7.1 µM (active)
same,AC50,[10],7.54 µM (active)
CCCCC(CC)COC(=O)CC(C(=O)OCC(CC)CCCC)S(=O)(=O)O (stereo not given),AC50,[2],1.95 µM (active)
Cc1cc(NC(=O)C(=O)O)cc(C)c1Oc1ccc(O)c2c1CCC2,AC50,[2],0.667 µM (active)
COc1ccc2c(c1)c(CC(=O)O)c(C)n2C(=O)c1ccc(Cl)cc1,AC50,[2],1.71 µM (active)
same,AC50,[3],17 µM (active)
same,AC50,[4],6.34 µM (active)
same,AC50,[5],16 µM (active)
same,AC50,[6],12.5 µM (active)
same,AC50,[7],10.1 µM (active)
same,AC50,[8],2.61 µM (active)
same,AC50,[9],6.52 µM (active)
same,AC50,[10],6.56 µM (active)
Cc1cccc(Nc2cc(Cl)nc(SCC(=O)O)n2)c1C,AC50,[2],22 µM (active)
C[Si]1(C)O[Si](C)(C)O[Si](C)(C)O[Si](C)(C)O1,outcome,[1],inactive
CCCc1cc(=O)[nH]c(=S)[nH]1,outcome,[3],inactive
same,outcome,[5],inactive
same,outcome,[6],inactive
same,outcome,[7],inactive
same,outcome,[8],inactive
same,outcome,[9],inactive
same,outcome,[10],inactive
Oc1ccc2ccccc2c1N=Nc1ccccc1,AC50,[2],22.2 µM (active)
